What all share (assay): PBM; 200 nM protein, PBS
What all share (conditions): dsDNA, one strand shown

In test [1] the target is T1, VENTX (Homo sapiens, UniProt O95231 78-163, R121Q).
T1 sequence: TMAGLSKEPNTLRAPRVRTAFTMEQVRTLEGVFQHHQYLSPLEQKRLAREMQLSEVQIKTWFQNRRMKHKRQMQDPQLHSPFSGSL

In test [2] the target is T2, VENTX (Homo sapiens, UniProt O95231 78-163).
T2 sequence: T1 sequence with Q44R

The target of test [3] is T3, VENTX (Homo sapiens, UniProt O95231 78-163, Y115F).
T3 sequence: T1 sequence with Y38F, Q44R

Numbering of substitutions follows the chain as printed.

On to CCGATTAA, for which the binding signal with VENTX [1] was 11.3 upbm affinity estimate (log intensity, higher = more binding, comparable within an allelic series); with VENTX [2], 12.5 upbm affinity estimate (log intensity, higher = more binding, comparable within an allelic series); with VENTX [3] it was 11.3 upbm affinity estimate (log intensity, higher = more binding, comparable within an allelic series).

For the sequence CATGGCGG, the binding signal in the test with VENTX [1] was 7.95 upbm affinity estimate (log intensity, higher = more binding, comparable within an allelic series); with VENTX [2] it was 7.8 upbm affinity estimate (log intensity, higher = more binding, comparable within an allelic series); with VENTX [3], 7.87 upbm affinity estimate (log intensity, higher = more binding, comparable within an allelic series).

As for AGCCCGAA, the binding signal in the test with VENTX [1] was 8.34 upbm affinity estimate (log intensity, higher = more binding, comparable within an allelic series); with VENTX [2], 8.32 upbm affinity estimate (log intensity, higher = more binding, comparable within an allelic series); in the test with VENTX [3] it was 8.13 upbm affinity estimate (log intensity, higher = more binding, comparable within an allelic series).

For CTCGTGGC, the binding signal with VENTX [1] is 8.11 upbm affinity estimate (log intensity, higher = more binding, comparable within an allelic series); with VENTX [2] it was 8.09 upbm affinity estimate (log intensity, higher = more binding, comparable within an allelic series); with VENTX [3] it was 8.12 upbm affinity estimate (log intensity, higher = more binding, comparable within an allelic series).

Take CTAATGGC: the binding signal was 12 upbm affinity estimate (log intensity, higher = more binding, comparable within an allelic series) with VENTX [1]; 12.7 upbm affinity estimate (log intensity, higher = more binding, comparable within an allelic series) with VENTX [2]; 11.8 upbm affinity estimate (log intensity, higher = more binding, comparable within an allelic series) in the test with VENTX [3].

In the case of GTCTCCAC, the binding signal is 8.1 upbm affinity estimate (log intensity, higher = more binding, comparable within an allelic series) with VENTX [1]; 8.02 upbm affinity estimate (log intensity, higher = more binding, comparable within an allelic series) with VENTX [2]; 8.1 upbm affinity estimate (log intensity, higher = more binding, comparable within an allelic series) with VENTX [3].

Regarding CTACCCGC, the binding signal with VENTX [1] was 8.06 upbm affinity estimate (log intensity, higher = more binding, comparable within an allelic series); with VENTX [2], 8.07 upbm affinity estimate (log intensity, higher = more binding, comparable within an allelic series); with VENTX [3], 8.08 upbm affinity estimate (log intensity, higher = more binding, comparable within an allelic series).

For AGGTCAGG, the binding signal was 8.18 upbm affinity estimate (log intensity, higher = more binding, comparable within an allelic series) with VENTX [1]; 8.14 upbm affinity estimate (log intensity, higher = more binding, comparable within an allelic series) with VENTX [2]; 8.06 upbm affinity estimate (log intensity, higher = more binding, comparable within an allelic series) with VENTX [3].

ACGTAATA: the binding signal was 10.2 upbm affinity estimate (log intensity, higher = more binding, comparable within an allelic series) with VENTX [1]; 10.5 upbm affinity estimate (log intensity, higher = more binding, comparable within an allelic series) with VENTX [2]; 10.1 upbm affinity estimate (log intensity, higher = more binding, comparable within an allelic series) with VENTX [3].

Take AAATATCT: the binding signal was 9.87 upbm affinity estimate (log intensity, higher = more binding, comparable within an allelic series) with VENTX [1]; 10 upbm affinity estimate (log intensity, higher = more binding, comparable within an allelic series) with VENTX [2]; 9.74 upbm affinity estimate (log intensity, higher = more binding, comparable within an allelic series) in the test with VENTX [3].

In the case of GCGCAGCA, the binding signal with VENTX [1] is 7.82 upbm affinity estimate (log intensity, higher = more binding, comparable within an allelic series); in the test with VENTX [2], 7.9 upbm affinity estimate (log intensity, higher = more binding, comparable within an allelic series); in the test with VENTX [3], 7.91 upbm affinity estimate (log intensity, higher = more binding, comparable within an allelic series).

For CCAAGGGC, the binding signal is 8.09 upbm affinity estimate (log intensity, higher = more binding, comparable within an allelic series) with VENTX [1]; 8.33 upbm affinity estimate (log intensity, higher = more binding, comparable within an allelic series) with VENTX [2]; 8.21 upbm affinity estimate (log intensity, higher = more binding, comparable within an allelic series) with VENTX [3].

On to GTTATTCA, for which the binding signal with VENTX [1] was 9.35 upbm affinity estimate (log intensity, higher = more binding, comparable within an allelic series); in the test with VENTX [2], 9.76 upbm affinity estimate (log intensity, higher = more binding, comparable within an allelic series); with VENTX [3], 9.4 upbm affinity estimate (log intensity, higher = more binding, comparable within an allelic series).

With CACTGCGC, the binding signal with VENTX [1] was 8.04 upbm affinity estimate (log intensity, higher = more binding, comparable within an allelic series); with VENTX [2], 8.14 upbm affinity estimate (log intensity, higher = more binding, comparable within an allelic series); with VENTX [3], 8.18 upbm affinity estimate (log intensity, higher = more binding, comparable within an allelic series).

With ACCACGCC, the binding signal with VENTX [1] was 7.95 upbm affinity estimate (log intensity, higher = more binding, comparable within an allelic series); with VENTX [2], 8.09 upbm affinity estimate (log intensity, higher = more binding, comparable within an allelic series); with VENTX [3], 7.97 upbm affinity estimate (log intensity, higher = more binding, comparable within an allelic series).

For CGATTAAG, the binding signal with VENTX [1] is 11.4 upbm affinity estimate (log intensity, higher = more binding, comparable within an allelic series); in the test with VENTX [2] it was 12.4 upbm affinity estimate (log intensity, higher = more binding, comparable within an allelic series); with VENTX [3], 11.3 upbm affinity estimate (log intensity, higher = more binding, comparable within an allelic series).

Regarding GGTCGGGA, the binding signal in the test with VENTX [1] was 8.05 upbm affinity estimate (log intensity, higher = more binding, comparable within an allelic series); with VENTX [2] it was 8.36 upbm affinity estimate (log intensity, higher = more binding, comparable within an allelic series); with VENTX [3] it was 8.02 upbm affinity estimate (log intensity, higher = more binding, comparable within an allelic series).

Take CGCATGCG: the binding signal was 8.34 upbm affinity estimate (log intensity, higher = more binding, comparable within an allelic series) with VENTX [1]; 8.73 upbm affinity estimate (log intensity, higher = more binding, comparable within an allelic series) with VENTX [2]; 8.4 upbm affinity estimate (log intensity, higher = more binding, comparable within an allelic series) with VENTX [3].

AACGATTA: the binding signal with VENTX [1] was 11.2 upbm affinity estimate (log intensity, higher = more binding, comparable within an allelic series); with VENTX [2] it was 12.3 upbm affinity estimate (log intensity, higher = more binding, comparable within an allelic series); in the test with VENTX [3], 11.3 upbm affinity estimate (log intensity, higher = more binding, comparable within an allelic series).

With CCGGGTGC, the binding signal in the test with VENTX [1] was 8.11 upbm affinity estimate (log intensity, higher = more binding, comparable within an allelic series); with VENTX [2] it was 8.38 upbm affinity estimate (log intensity, higher = more binding, comparable within an allelic series); with VENTX [3], 8.21 upbm affinity estimate (log intensity, higher = more binding, comparable within an allelic series).

Turning to ATCGATAA, the binding signal with VENTX [1] was 10.3 upbm affinity estimate (log intensity, higher = more binding, comparable within an allelic series); with VENTX [2], 11 upbm affinity estimate (log intensity, higher = more binding, comparable within an allelic series); in the test with VENTX [3], 10.2 upbm affinity estimate (log intensity, higher = more binding, comparable within an allelic series).

CATTAGAA: the binding signal with VENTX [1] is 10.5 upbm affinity estimate (log intensity, higher = more binding, comparable within an allelic series); in the test with VENTX [2] it was 11.1 upbm affinity estimate (log intensity, higher = more binding, comparable within an allelic series); with VENTX [3], 10.4 upbm affinity estimate (log intensity, higher = more binding, comparable within an allelic series).

Take CTGGCAGC: the binding signal was 8.09 upbm affinity estimate (log intensity, higher = more binding, comparable within an allelic series) with VENTX [1]; 8.14 upbm affinity estimate (log intensity, higher = more binding, comparable within an allelic series) in the test with VENTX [2]; 8.07 upbm affinity estimate (log intensity, higher = more binding, comparable within an allelic series) in the test with VENTX [3].

TAATGGGA: the binding signal is 11.5 upbm affinity estimate (log intensity, higher = more binding, comparable within an allelic series) with VENTX [1]; 12.4 upbm affinity estimate (log intensity, higher = more binding, comparable within an allelic series) in the test with VENTX [2]; 11.3 upbm affinity estimate (log intensity, higher = more binding, comparable within an allelic series) with VENTX [3].

As to CCCCATTA, the binding signal with VENTX [1] was 11.5 upbm affinity estimate (log intensity, higher = more binding, comparable within an allelic series); with VENTX [2] it was 12.3 upbm affinity estimate (log intensity, higher = more binding, comparable within an allelic series); with VENTX [3] it was 11.3 upbm affinity estimate (log intensity, higher = more binding, comparable within an allelic series).

In the case of CTCGGACC, the binding signal with VENTX [1] was 8.07 upbm affinity estimate (log intensity, higher = more binding, comparable within an allelic series); with VENTX [2], 8.13 upbm affinity estimate (log intensity, higher = more binding, comparable within an allelic series); with VENTX [3], 8.15 upbm affinity estimate (log intensity, higher = more binding, comparable within an allelic series).

Regarding ACCTATTA, the binding signal with VENTX [1] is 11.4 upbm affinity estimate (log intensity, higher = more binding, comparable within an allelic series); with VENTX [2], 12 upbm affinity estimate (log intensity, higher = more binding, comparable within an allelic series); with VENTX [3], 11.1 upbm affinity estimate (log intensity, higher = more binding, comparable within an allelic series).

As to ACCGATTA, the binding signal with VENTX [1] was 11.5 upbm affinity estimate (log intensity, higher = more binding, comparable within an allelic series); with VENTX [2], 12.9 upbm affinity estimate (log intensity, higher = more binding, comparable within an allelic series); with VENTX [3] it was 11.5 upbm affinity estimate (log intensity, higher = more binding, comparable within an allelic series).

On to TCGATTAA, for which the binding signal in the test with VENTX [1] was 11.4 upbm affinity estimate (log intensity, higher = more binding, comparable within an allelic series); in the test with VENTX [2], 12.3 upbm affinity estimate (log intensity, higher = more binding, comparable within an allelic series); in the test with VENTX [3], 11.2 upbm affinity estimate (log intensity, higher = more binding, comparable within an allelic series).

In the case of CCCCGTAC, the binding signal was 8.03 upbm affinity estimate (log intensity, higher = more binding, comparable within an allelic series) in the test with VENTX [1]; 8.06 upbm affinity estimate (log intensity, higher = more binding, comparable within an allelic series) with VENTX [2]; 8.02 upbm affinity estimate (log intensity, higher = more binding, comparable within an allelic series) in the test with VENTX [3].

Consider GTCCACGA, for which the binding signal with VENTX [1] is 8.05 upbm affinity estimate (log intensity, higher = more binding, comparable within an allelic series); with VENTX [2], 7.92 upbm affinity estimate (log intensity, higher = more binding, comparable within an allelic series); in the test with VENTX [3], 7.98 upbm affinity estimate (log intensity, higher = more binding, comparable within an allelic series).

For CCATTAGG, the binding signal was 11.7 upbm affinity estimate (log intensity, higher = more binding, comparable within an allelic series) in the test with VENTX [1]; 12.4 upbm affinity estimate (log intensity, higher = more binding, comparable within an allelic series) in the test with VENTX [2]; 11.4 upbm affinity estimate (log intensity, higher = more binding, comparable within an allelic series) with VENTX [3].

Values taken from PMC11006913.
